Source: PubChem (National Center for Advancing Translational Sciences (NCATS))
Cruzain inh noDet: blocks cruzain activity in detergent-free assay; P25779; purified cruzain, Z-FR-AMC fluorescence, no detergent; Potency, µM, hits mostly inhibitors; actives 2.3% (n = 200,000); AID 1476; also: nearly all actives have a fitted effect of over 40% in size
Target sequence (P25779 123-467 limits assumed): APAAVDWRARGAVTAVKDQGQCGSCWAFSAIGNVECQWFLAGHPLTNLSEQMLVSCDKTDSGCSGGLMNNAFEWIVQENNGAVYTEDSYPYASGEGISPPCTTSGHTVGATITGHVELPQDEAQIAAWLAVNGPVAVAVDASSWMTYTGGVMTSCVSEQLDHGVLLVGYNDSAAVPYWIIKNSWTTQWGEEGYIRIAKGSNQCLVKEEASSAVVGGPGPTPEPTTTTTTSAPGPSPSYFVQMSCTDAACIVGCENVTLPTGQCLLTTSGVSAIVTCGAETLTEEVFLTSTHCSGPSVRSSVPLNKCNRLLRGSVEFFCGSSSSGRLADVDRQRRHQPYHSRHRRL
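Detergent-free condition (0.00005% Triton X-100) in acetate buffer pH 5.5 with DTT. 1.5 nM enzyme and compound were pre-mixed 15 min, then 2 uM Z-FR-AMC substrate added; reaction progress from fluorescence change between first and third reads (60 s).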
Cruzain Triton: inhibitors of Trypanosoma cruzi cruzain with detergent | Potency, µM, most hits filed as inhibitors | P25779 | purified cruzain, Z-FR-AMC fluorescence, 0.01% Triton | actives 0.43% (n = 200,000) | AID 1478; also: nearly all actives have a fitted effect of over 40% in size
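Sodium acetate buffer (100 mM, pH 5.5) containing 5 mM DTT and 0.01% Triton X-100 hosted 1.5 nM cruzain and test compound for 15 min at room temperature. Cleavage of 2 uM Z-FR-AMC was then tracked by fluorescence.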
A number is an active result; i = inactive; ? = inconclusive. This is a sample that favours compounds with a hit; in the whole collection about 2.6% have one here. Calls follow the shape of the dose curve; as a rule, active = well fitted curve in the direction sought with a large enough effect; inconclusive = small, poorly fitted or top-dose-only effect, or another doubt; inactive = no such curve, though single readings can be large; an effect the other way counts as inactive or inconclusive.

SMILES | Cruzain inh noDet | Cruzain Triton
COc1ccc(S(=O)(=O)c2c(Nc3ccc(C)cc3C)sc(C(=O)c3ccc(F)cc3)c2N)cc1 | 5µM | i
Cc1ccc(S(=O)(=O)N2CC=C(C(=O)NCc3ccc(F)cc3)CC2)cc1 | i | i
O=S(=O)(c1cccc2ccccc12)N1CCN(c2ccc(Cl)c(Cl)c2)CC1 | 20µM | i
CCNC(=S)Nc1ccccc1-c1ccccc1 | i | i
Cc1ccc(C)c(NC(=S)NC(NC(=O)N(C)C)C(Cl)(Cl)Cl)c1 (stereo not given) | i | i
Cc1ccc2c(c1)N(CCC(=O)NCc1cccnc1)C(=O)CO2 | i | i
Cc1ccc(N2C(=O)c3ccc(C(=O)N4CCN(c5ccccc5F)CC4)cc3C2=O)cc1 | i | i
Cc1ccc(S(=O)(=O)N2CCN(C(=O)CSc3nnc(C)s3)C2)cc1 | i | i
CC(C)[C@H](NC(=O)c1ccccc1)C(=O)OCC(=O)Nc1ccc(Cl)cc1C(F)(F)F | i | i
CC(C)CC(=O)Nc1cc([N+](=O)[O-])ccc1Cl | i | i
O=C(Nc1cccc(-c2cn3ccccc3n2)c1)c1cccs1 | i | i
CC(C)CCCC(C)C1CCC2C3=CC[C@@H]4CC(O)CC[C@@]4(C)C3CC[C@]21C (stereo not given in full) | i | i
O=C(Nc1ccc(Cl)cc1)[C@@H]1[C@@H]2C(=O)N(c3ccc(Cl)cc3)C(=O)[C@@H]2[C@H]2C=CC=NN21 | 20µM | i
CCOC(=O)CCC(=O)Nc1ccc(S(=O)(=O)N2CCC(C)CC2)cc1 | i | i
O=C(Nc1ccccn1)C1(c2ccccc2)CCCC1 | i | i
Cc1cccc(CN2C(=O)c3ccccc3Sc3ccc(C(=O)NC4CCCCC4)cc32)c1 | 12.6µM | i
Cc1ccc(Cl)cc1N1CCN(C(=O)CCC(=O)Nc2ccc3nc(N4CCC(C)CC4)cc(C)c3c2)CC1 | i | i
O=C1CCCC2=C1C(c1ccc(Br)cc1)c1c([nH]c(=S)[nH]c1=O)N2 (stereo not given) | 16µM | 18µM
Cc1oc(-c2ccc(Cl)cc2)nc1CN1CCCC(C(=O)NCCc2ccc(Cl)cc2)C1 (stereo not given) | i | i
C/C(=N\NC(=O)C(=O)Nc1cccc(C(F)(F)F)c1)c1ccc(Cl)s1 | 15.8µM | i
O=C(Cn1nnc(-c2ccc(CN3CCOCC3)cc2)n1)Nc1nc(-c2ccccc2)cs1 | i | i
O=C(CCN1C(=O)COc2ccccc21)NCc1ccco1 | i | i
CC1=C(C(=O)Nc2ccc(Cl)cc2)C(c2ccccc2)n2ncc(C(=O)Nc3ccccc3)c2N1 (stereo not given) | ? | i
Cc1ccc2c(c1)C(=O)CCN2 | i | i
COc1ccccc1-c1nc2n(n1)C(c1ccc(Cl)cc1)C(C(N)=O)=C(C)N2 (stereo not given) | i | i
SMILES | Cruzain inh noDet | Cruzain Triton
COc1cccc(OCC(=O)NNC(=O)c2ccc(-c3ccccc3)cc2)c1 | 25µM | i
O/N=C/c1c[nH]c2ccccc12 | i | i
Cn1c(=O)[nH]c2cc(Cl)cnc21 | i | i
O=C(CCc1ccccc1)NCc1ccccn1 | i | i
Cc1ccc(N2CC(C(=O)Nc3nnc(C)s3)CC2=O)cc1 (stereo not given) | i | i
COc1ccc(NC(=O)C2=C(C)Nc3c(C(=O)Nc4ccc(C)cc4)cnn3C2c2cc(OC)ccc2OC)cc1 (stereo not given) | i | i
CCOC(=O)c1c(NC(=O)C(=O)N/N=C/c2ccccc2OC)sc2c1CCCCC2 | 10µM | i
CCOC(=O)c1c(NC(C)=O)sc2c(O)cccc12 | i | i
Cc1ccc(S(=O)(=O)ON2C(=O)c3ccccc3C2=O)c(C)c1 | 16µM | 13µM
Nc1nonc1-c1nc2ccccc2n1CC(=O)Nc1ccc(F)cc1 | i | i
COc1ccc(-c2cc3ccccc3oc2=O)cc1NC(=O)c1ccc([N+](=O)[O-])o1 | i | i
CC(Oc1ccc(Cl)cc1Cl)C(=O)Nc1ccc(S(=O)(=O)Nc2cnc3ccccc3n2)cc1 (stereo not given) | i | 22µM
Cc1cc(N2CCC(C)CC2)nc2ccc(NC(=O)CCC(=O)N3CCN(c4cccc(C(F)(F)F)c4)CC3)cc12 | ? | 12.6µM
CC(C)c1cccc(C(C)C)c1NC(=O)c1ccc(OCC(=O)NCc2ccccc2)cc1 | 7.94µM | i
COc1cccc2cc(/C(C)=N/Nc3nc(-c4cc(C)ccc4C)cs3)c(=O)oc12 | 5µM | i
Cc1ccc(NC(=O)Cc2csc(C)n2)c(C)c1 | i | i
N#Cc1ccc(Cl)cc1NC(=O)COC(=O)[C@H](CCC(N)=O)NC(=O)c1ccc(F)cc1 | 20µM | 20µM
O=C(NCc1ccco1)C12CN(Cc3ccccc3)CC1C(c1ccc([N+](=O)[O-])cc1)=NO2 (stereo not given) | i | i
CCCS(=O)(=O)c1nc(S(=O)(=O)c2ccc(C)cc2)c(NCc2ccco2)s1 | i | i
COc1ccccc1CNC(=O)c1ccc2c(c1)N(Cc1ccc(C)cc1)CCS2 | ? | i
NC[C@H]1O[C@H](O[C@H]2[C@H](O)[C@@H](O[C@H]3O[C@H](CO)[C@@H](O)[C@H](N)[C@H]3O)[C@H](N)C[C@@H]2N)[C@H](N)C[C@@H]1O | i | i
Cc1ccc2nc(SC(C)C(=O)NC3CCCc4ccccc43)[nH]c2c1 (stereo not given) | i | 10µM
COc1ccc2[nH]cc(CCN=C(NC(=O)c3cccc(Cl)c3)Nc3nc(C)cc(C)n3)c2c1 | i | i
Cc1nc(NC(=O)CSc2nnc(-c3ccc4c(c3)OCO4)o2)c(Cl)cc1Cl | i | i
COc1cc(NC(=O)COc2cccc(OC)c2)cc(OC)c1 | i | i
SMILES | Cruzain inh noDet | Cruzain Triton
CC1CCN(S(=O)(=O)c2ccc3c(c2)oc(=O)n3CC(=O)NCc2ccc(F)cc2)CC1 | ? | i
CCOc1ccc(CN2C(=O)c3ccccc3Sc3ccc(C(=O)NC4CCC(C)CC4)cc32)cc1 (stereo not given) | 5.01µM | i
CCN(CC)Cc1c(O)ccc2c(C)c(CC(=O)OC)c(=O)oc12 | ? | 25.1µM
CCC1=Nc2cc(C(=O)NCc3ccccc3Cl)ccc2Sc2ccc(C)cc21 | ? | i
CC(C)C1O[C@H](/C=C\c2ccccc2)OCC1(C)C (stereo not given in full) | i | i
NC(=S)N/N=C\c1c[nH]c2ccccc12 | 0.316µM | 0.708µM
COc1ccc(C2C(C(=O)Nc3ccc(C)cc3C)=C(C)Nc3nc(SCc4cccc(C)c4)nn32)c(OC)c1 (stereo not given) | i | i
O=C(Nc1cccnc1Cl)c1cc(-c2ccco2)on1 | i | i
COc1cccc(C(=O)Nc2nc(-c3ccc(S(=O)(=O)N4CCOCC4)cc3)cs2)c1 | ? | i
COc1cc(/C=C/C(=O)Nc2nc3ccc(S(=O)(=O)N(C)C)cc3s2)cc(OC)c1OC | i | i
CCc1c(C)sc2c1CCN(C(=O)Nc1cc(Cl)c(OC)cc1OC)C2c1ccccc1 (stereo not given) | 6.3µM | i
N#C/C(=C\c1cccs1)C(=O)NCc1ccccc1 | i | i
CCOC(=O)N1CCN(C(=O)CN(c2cc(C)ccc2OC)S(=O)(=O)c2ccc(C)cc2)CC1 | ? | i
CC(CNC(=O)CCCn1c(=O)c2cccn2c2ccc(F)cc21)c1ccccc1 (stereo not given) | 16µM | i
Cc1cc(OCCCCNC(C)C)cc(C(C)C)c1 | i | i
